Results published in PubChem BioAssay (NCATS).
Inconclusive results are not listed. Calls of active or inactive are those of the source. Unless noted, calls follow the shape of the dose curve; as a rule, active = well fitted curve in the direction sought with a large enough effect; inconclusive = small, poorly fitted or top-dose-only effect, or another doubt; inactive = no such curve, though single readings can be large; an effect the other way counts as inactive or inconclusive.

How the values were obtained:
[1] = Cytometric Cell-Based qHTS for Inhibitors of the mTORC1 Signaling Pathway in MEF (Tsc2-/-, p53-/-) Cells (AID 2660);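 also: percent of cells above a phospho-rpS6 to PI ratio cutoff in each well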
In short: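 Immunofluorescence qHTS of rpS6 Ser235/236 phosphorylation: MEFs (Tsc2-/-, p53-/-) treated 24 h, 37 C, in DMEM + 10% FBS. Alexa-488 signal normalized to PI count, referenced to rapamycin (7.5 nM) and DMSO; PI cell number recorded for viability.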

[2] = High Content Imaging Cell-Based qHTS for Inhibitors of the mTORC1 Signaling Pathway in MEF (Tsc2-/-, p53-/-) Cells (AID 2666); settings: at 38.3 µM (top of the series);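 also: percent of cells scored positive for phospho-rpS6 Ser235/236 immunostaining by imaging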
In short: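 Phospho-rpS6 (Ser235/236) immunofluorescence, normalized and scored as % positive cells using rapamycin and DMSO controls, was read in empty-vector Tsc2-/-, p53-/- MEFs after 24 h compound exposure at 37 C; propidium iodide counted cells.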

[3] = High Content Imaging Cell-Based qHTS for Inhibitors of the mTORC1 Signaling Pathway in MEF Cells (AID 2667); also: potency is read from the fitted curve at half-maximal effect
In short: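 WT MEFs (Tsc2-/-, p53-/- re-expressing Tsc2), in DMEM + 10% FBS, were treated with compound for 24 h at 37 C. Cells were then fixed and stained for phospho-rpS6 Ser235/236 with propidium iodide as cell count. Values are % positive cells, with thresholds set against rapamycin-treated cells.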

[4] = Cytometry Cell-Based qHTS for Inhibitors of the mTORC1 Signaling Pathway in MEF cells (AID 2668); also: potency is read from the fitted curve at half-maximal effect
In short: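 Phospho-rpS6 (Ser235/236) immunofluorescence over PI signal, scored as % positive cells using thresholds from 7.5 nM rapamycin and DMSO wells, after 24 h compound exposure of WT-Tsc2-rescued Tsc2-/-, p53-/- MEFs. PI cell count recorded for viability.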

[5] = target: Ubiquitin carboxyl-terminal hydrolase 2 (Homo sapiens) (UniProt O75604); experiment: qHTS Validation Assay for Inhibitors of Ubiquitin-specific Protease USP2a Using CHOP2 as the Reporter (AID 463106)
In short: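 USP2 core (10 nM final) was preincubated with compound 30 min at RT in pH 8.0 Tris/CaCl2/beta-ME/CHAPS buffer. Ub-CHOP2 and reporter substrate (25 nM final each) were then added, with fluorescence (Ex 485/Em 531) read after 60 min. Data were normalized to NEM full inhibition and fitted to concentration-response curves.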

[6] = target: DNA polymerase III PolC-type (Bacillus subtilis (strain 168)) (UniProt P13267); experiment: qHTS Validation Assay for the Inhibitors of DNA Replication in Gram-Positive Bacteria (AID 485295);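 also: reconstituted holoenzyme with PolC plus beta clamp SSB and primase; PicoGreen fluorescence of double-stranded DNA made on primed circular M13 template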
In short: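 Double-stranded DNA product detected by PicoGreen fluorescence after EDTA quench. Compound incubated with B. subtilis holoenzyme (PolC, beta subunit, SSB, primase) before substrate addition; primed replication of M13Gori with dNTPs and NTPs at room temperature; DMSO defines 0% inhibition.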

[7] = target: Tumor susceptibility gene 101 protein (Homo sapiens) (UniProt Q99816); experiment: qHTS Validation Assay for Iinhibitors of HIV-1 Budding by Blocking the Interaction of PTAP/TSG101 (AID 485342; calls by dose curve)
In short: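 Fluorescence polarization of 50 nM FITC-PTAP peptide bound to 10 uM Tsg101 binding domain was read after 20 min room-temperature incubation with compounds, in 10 mM HEPES pH 7.5, 0.15 M NaCl, 0.01% Tween 20.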

[8] = target: Beta-2 adrenergic receptor (Homo sapiens) (UniProt P07550); experiment: qHTS validation assay of beta-arrestin-biased ligands of beta2-adrenergic receptor (AID 485366)
In short: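 Arrestin-recruitment (Tango) reporter: ligand-bound beta2-AR recruits beta-arrestin, releasing tTA, which upregulates luciferase. Titrations of up to 46 microM incubated 18 hr at 37 degrees C before luminescent readout.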

[9] = target: Thioredoxin reductase 1, cytoplasmic (Rattus norvegicus) (UniProt O89049); experiment: qHTS Assay for Substrates of Mammalian Selenoprotein Thioredoxin Reductase 1 (TrxR1) (AID 488772);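 also: NADPH fluorescence in the first read after selenite addition and not the 8 min delta; a drop in NADPH fluorescence below the no-compound background marks a TrxR1 substrate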
In short: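 Quantitative HTS in Tris-HCl buffer at pH 7.5 with EDTA and Tween-20, using rat TrxR1, 400 uM NADPH and 400 uM selenite (final). A fall in initial NADPH fluorescence relative to background marked substrate behaviour.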

[10] = target: Thioredoxin reductase 1, cytoplasmic (Rattus norvegicus) (UniProt O89049); experiment: qHTS Assay for Inhibitors of Mammalian Selenoprotein Thioredoxin Reductase 1 (TrxR1) (AID 488773); settings: Potency: inhibition;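 also: drop in NADPH fluorescence over an 8 min run after selenite addition; nearly all actives have a fitted effect of over 40% in size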
In short: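 Steps: enzyme (90 nM) plus NADPH (400 uM final), 5 min at ~22 deg C; compound added, 15 min; selenite (400 uM final) added; fluorescence followed for 8 min. Concentration-response curves derived from the normalized delta values.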

[11] = target: Flap endonuclease 1 (Homo sapiens) (UniProt P39748); experiment: qHTS Validation Assay for the Inhibitors of Human Flap endonuclease 1 (FEN1) (AID 488816)
In short: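 Human FEN1 (10 nM) preincubated 15 min at room temperature with compounds, then flap DNA substrate added at 50 nM final. Fluorescence read at 0 and 15 min; concentration-response fitted with four-parameter Hill equation.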

[12] = target: M-phase phosphoprotein 8 (Homo sapiens) (UniProt Q99549); experiment: qHTS Validation Assay for Inhibitors for MPP8 Chromodomain Interactions with Methylated Histone Tails (AID 488949); also: potency is read from the fitted curve at half-maximal effect; nearly all actives have a fitted effect of over 55% in size
In short: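 AlphaScreen proximity signal from streptavidin donor and Ni-chelate acceptor beads (10 ug/mL each) reported binding of MPP8 to trimethyl-K9 H3(1-18) peptide, both at 50 nM. The complex formed 30 min before a 30 min compound exposure at room temperature, in PBS pH 7.4.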

[13] = target: Chromobox protein homolog 1 (Homo sapiens) (UniProt P83916); experiment: qHTS Validation Assay for Inhibitors of HP1-beta Chromodomain Interactions with Methylated Histone Tails (AID 488953); also: potency is read from the fitted curve at half-maximal effect; nearly all actives have a fitted effect of over 50% in size
In short: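 HP1-beta (50 nM) was preincubated 30 min at room temperature with biotinylated H3(1-18)K9me3 peptide (50 nM) in PBS pH 7.4, 0.01% Tween-20, then with compounds 30 min. AlphaScreen signal was read after streptavidin donor/nickel chelate acceptor beads (10 ug/mL final).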

[14] = target: Methanococcus maripaludis chaperonin (MmCpn) (UniProt Q6LX38); experiment: High-Throughput Screening for Modulators of Cytosolic Chaperonin Activity: MmCpn Primary Screen (AID 488978);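 also: 50 nM MmCpn enzyme hydrolysing 30 µM ATP at 37 °C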
In short: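 ATPase activity of 50 nM MmCpn was assayed with 30 uM ATP, 10 minutes at 37C, after a 5 min compound preincubation at room temperature. ADP production was read as HTRF emission at 590 and 665 nm.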

[15] = target: D(1A) dopamine receptor (Homo sapiens) (UniProt P21728); experiment: HTS Assay for Allosteric Agonists of the Human D1 Dopamine Receptor: Primary Screen for Agonists (AID 488981)
In short: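 Tetracycline-induced HEK293 Trex D1 cells with forced coupling to calcium, loaded with no-wash calcium dye; kinetic fluorescence read 180 s after compound addition for agonism, then a further 180 s after an EC20 dopamine challenge for potentiation.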

[16] = target: D(1A) dopamine receptor (Homo sapiens) (UniProt P21728); experiment: HTS Assay for Allosteric Agonists of the Human D1 Dopamine Receptor: Primary Screen for Antagonists (AID 488983);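 also: calcium flux response to an EC80 dopamine challenge measured with no-wash dye; nearly all actives have a fitted effect of over 65% in size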
In short: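 Tetracycline-induced HEK293 T-REx cells expressing force-coupled D1 were plated overnight at 30 C, dye-loaded for calcium, and read kinetically. Compounds were pinned in, then an EC80 dopamine challenge followed after 180 s to reveal antagonism.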

[17] = Validation screen for small molecules that induce genotoxicity in human embryonic kidney (HEK293T) cells expressing luciferase-tagged ELG1 (AID 493106)
In short: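 HEK293T cells expressing luciferase-tagged ELG1 were exposed to compound or DMSO vehicle for 16 hr at 37 °C, 5% CO2. Genotoxic stress raises ELG1 levels, so increased luciferase signal after ONE-Glo addition and 30 min at room temperature marks hits.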

[18] = target: ATPase family AAA domain-containing protein 5 (Homo sapiens) (UniProt Q96QE3); experiment: Validation screen for small molecules that inhibit ELG1-dependent DNA repair in human embryonic kidney (HEK293T) cells expressing luciferase-tagged ELG1 (AID 493107); also: potency is read from the fitted curve at half-maximal effect; nearly all actives have a fitted effect of over 70% in size
In short: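 HEK293T cells expressing luciferase-tagged ELG1 were co-treated with 5-fluorouridine and compound or DMSO for 16 hr at 37 °C, 5% CO2. Luciferase activity was then read with ONE-Glo after 30 min at room temperature; suppressed signal indicates blocked ELG1 function.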

[19] = qHTS for Inhibitors of Cell Surface uPA Generation: Validation Assay (AID 493164);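 also: RAW 264.7 macrophage cells exposed to compound for 18 h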
In short: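 RAW 264.7, 4000 cells/well, o/n plating; cpd 7-pt 1:5 dilution 2.45 nM–38.3 uM final; 18 h, 37 C/5% CO2; ATP-Lite, 5 s luminescence exposure.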

[20] = target: Peptidyl-prolyl cis-trans isomerase NIMA-interacting 1 (Homo sapiens) (UniProt Q13526); experiment: qHTS Validation Assay to Find Inhibitors of Pin1 (AID 504536; active = well fitted inhibition curve with a large enough effect in the polarisation, with a control signal flat, not every such curve was filed as active; the % refers to the polarisation)
In short: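 Fluorescence polarization competition: compounds (titration) displace HiFluor-488-labeled Pin1-1b peptide from Pin1 (0.3 uM final) in pH 7.5 HEPES buffer with DTT, 10 min at room temperature; %Activity normalized to no-enzyme wells, curves fitted.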

[21] = target: Ubiquitin carboxyl-terminal hydrolase 1 (Homo sapiens) (UniProt O94782); experiment: Inhibitors of USP1/UAF1: Pilot qHTS (AID 504865);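 also: rhodamine fluorescence freed from ubiquitin-rhodamine substrate followed over time; top concentration of the series differs between compounds; nearly all actives have a fitted effect of over 35% in size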
In short: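 Deubiquitinase activity followed as kinetic rhodamine fluorescence release from 150 nM Ub-Rho. 1 nM USP1/UAF1 with compound, after 15 min room-temperature preincubation, in HEPES pH 7.8 buffer containing TCEP, EDTA, BSA and Tween-20.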

[22] = qHTS for Inhibitors of ATXN expression: Validation of Cytotoxic Assay (AID 588349); also: potency is read from the fitted curve at half-maximal effect
In short: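 HEK293 cells were dosed with titrated compounds for 72 hr at 37 degrees C. Viability was read by CellTiter Glo luminescence, with intracellular ATP as the marker of cell survival.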

[23] = qHTS for Inhibitors of ATXN expression: Validation (AID 588378); also: potency is read from the fitted curve at half-maximal effect; nearly all actives have a fitted effect of over 75% in size
In short: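 Luciferase luminescence (Bright-Glo) from an ATXN2-FFLuc HEK293 line after 24 h compound exposure at 37 °C, preceded by a CellTiter-Fluor fluorescence viability read. Serial dilutions of a reference ATXN2 inhibitor and a luciferase inhibitor served as controls.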

[24] = qHTS of Trypanosoma Brucei Inhibitors: LOPAC Validation (AID 624147)
In short: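 TbPYK + substrate in 50 mM TEA pH 7.2, 100 mM KCl, 10 mM MgCl2, 0.05% BSA, 0.01% Tween-20; cpd pinned; ADP 130 uM final; 45 min RT; Kinase-Glo Plus 10 min; luminescence endpoint.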

Measured: Potency

D(1A) dopamine receptor (Homo sapiens), sequence (P21728 whole entry, looked up): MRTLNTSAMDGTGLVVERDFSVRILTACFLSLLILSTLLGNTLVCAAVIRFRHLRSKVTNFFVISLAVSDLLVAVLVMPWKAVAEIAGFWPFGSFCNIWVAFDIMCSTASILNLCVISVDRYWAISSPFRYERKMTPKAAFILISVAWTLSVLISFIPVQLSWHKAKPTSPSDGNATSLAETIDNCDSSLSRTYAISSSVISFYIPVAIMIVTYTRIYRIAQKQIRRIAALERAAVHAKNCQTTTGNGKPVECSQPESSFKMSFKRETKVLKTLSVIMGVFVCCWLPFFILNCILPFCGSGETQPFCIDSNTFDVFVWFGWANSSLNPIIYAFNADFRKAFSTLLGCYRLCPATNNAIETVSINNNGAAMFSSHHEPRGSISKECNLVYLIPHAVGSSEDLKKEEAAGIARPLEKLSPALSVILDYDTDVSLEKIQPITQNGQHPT
Thioredoxin reductase 1, cytoplasmic (Rattus norvegicus), sequence (O89049 whole entry, looked up): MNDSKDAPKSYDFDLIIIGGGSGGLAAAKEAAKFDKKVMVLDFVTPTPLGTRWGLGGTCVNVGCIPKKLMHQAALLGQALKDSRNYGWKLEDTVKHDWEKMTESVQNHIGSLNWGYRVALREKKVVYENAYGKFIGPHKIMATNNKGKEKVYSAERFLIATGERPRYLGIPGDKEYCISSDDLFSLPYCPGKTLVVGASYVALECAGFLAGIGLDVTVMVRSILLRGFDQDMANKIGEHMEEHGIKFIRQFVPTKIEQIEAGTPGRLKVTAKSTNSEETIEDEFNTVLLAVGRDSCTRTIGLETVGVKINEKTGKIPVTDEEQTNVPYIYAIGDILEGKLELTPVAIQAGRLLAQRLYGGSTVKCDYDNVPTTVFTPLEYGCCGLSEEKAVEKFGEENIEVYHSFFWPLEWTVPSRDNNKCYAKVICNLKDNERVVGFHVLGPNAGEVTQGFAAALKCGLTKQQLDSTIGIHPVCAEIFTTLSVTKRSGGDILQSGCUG
Peptidyl-prolyl cis-trans isomerase NIMA-interacting 1 (Homo sapiens), sequence (Q13526 whole entry, looked up): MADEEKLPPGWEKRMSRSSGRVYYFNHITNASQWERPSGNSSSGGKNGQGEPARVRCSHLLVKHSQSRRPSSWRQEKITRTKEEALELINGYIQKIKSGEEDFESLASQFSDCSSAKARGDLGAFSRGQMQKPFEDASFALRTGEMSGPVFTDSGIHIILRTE
Ubiquitin carboxyl-terminal hydrolase 2 (Homo sapiens), sequence (O75604 whole entry, looked up): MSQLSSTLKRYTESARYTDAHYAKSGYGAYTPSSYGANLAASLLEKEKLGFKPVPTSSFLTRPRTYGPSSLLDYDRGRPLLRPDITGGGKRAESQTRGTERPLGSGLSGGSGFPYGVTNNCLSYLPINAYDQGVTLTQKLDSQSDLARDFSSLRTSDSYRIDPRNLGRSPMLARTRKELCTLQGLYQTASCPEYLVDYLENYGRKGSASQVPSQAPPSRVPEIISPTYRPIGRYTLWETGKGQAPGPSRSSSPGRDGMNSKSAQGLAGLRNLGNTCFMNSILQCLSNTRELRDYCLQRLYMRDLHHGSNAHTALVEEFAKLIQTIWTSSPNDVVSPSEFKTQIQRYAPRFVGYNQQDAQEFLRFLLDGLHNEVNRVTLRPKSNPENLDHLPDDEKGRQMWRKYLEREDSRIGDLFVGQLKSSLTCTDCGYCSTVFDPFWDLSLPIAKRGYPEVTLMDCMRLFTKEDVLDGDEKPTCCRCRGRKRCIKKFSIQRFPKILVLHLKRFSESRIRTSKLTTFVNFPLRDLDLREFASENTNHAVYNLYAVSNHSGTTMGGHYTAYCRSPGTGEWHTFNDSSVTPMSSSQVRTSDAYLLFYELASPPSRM
ATPase family AAA domain-containing protein 5 (Homo sapiens), sequence (Q96QE3 whole entry, looked up, the tested form may be a part): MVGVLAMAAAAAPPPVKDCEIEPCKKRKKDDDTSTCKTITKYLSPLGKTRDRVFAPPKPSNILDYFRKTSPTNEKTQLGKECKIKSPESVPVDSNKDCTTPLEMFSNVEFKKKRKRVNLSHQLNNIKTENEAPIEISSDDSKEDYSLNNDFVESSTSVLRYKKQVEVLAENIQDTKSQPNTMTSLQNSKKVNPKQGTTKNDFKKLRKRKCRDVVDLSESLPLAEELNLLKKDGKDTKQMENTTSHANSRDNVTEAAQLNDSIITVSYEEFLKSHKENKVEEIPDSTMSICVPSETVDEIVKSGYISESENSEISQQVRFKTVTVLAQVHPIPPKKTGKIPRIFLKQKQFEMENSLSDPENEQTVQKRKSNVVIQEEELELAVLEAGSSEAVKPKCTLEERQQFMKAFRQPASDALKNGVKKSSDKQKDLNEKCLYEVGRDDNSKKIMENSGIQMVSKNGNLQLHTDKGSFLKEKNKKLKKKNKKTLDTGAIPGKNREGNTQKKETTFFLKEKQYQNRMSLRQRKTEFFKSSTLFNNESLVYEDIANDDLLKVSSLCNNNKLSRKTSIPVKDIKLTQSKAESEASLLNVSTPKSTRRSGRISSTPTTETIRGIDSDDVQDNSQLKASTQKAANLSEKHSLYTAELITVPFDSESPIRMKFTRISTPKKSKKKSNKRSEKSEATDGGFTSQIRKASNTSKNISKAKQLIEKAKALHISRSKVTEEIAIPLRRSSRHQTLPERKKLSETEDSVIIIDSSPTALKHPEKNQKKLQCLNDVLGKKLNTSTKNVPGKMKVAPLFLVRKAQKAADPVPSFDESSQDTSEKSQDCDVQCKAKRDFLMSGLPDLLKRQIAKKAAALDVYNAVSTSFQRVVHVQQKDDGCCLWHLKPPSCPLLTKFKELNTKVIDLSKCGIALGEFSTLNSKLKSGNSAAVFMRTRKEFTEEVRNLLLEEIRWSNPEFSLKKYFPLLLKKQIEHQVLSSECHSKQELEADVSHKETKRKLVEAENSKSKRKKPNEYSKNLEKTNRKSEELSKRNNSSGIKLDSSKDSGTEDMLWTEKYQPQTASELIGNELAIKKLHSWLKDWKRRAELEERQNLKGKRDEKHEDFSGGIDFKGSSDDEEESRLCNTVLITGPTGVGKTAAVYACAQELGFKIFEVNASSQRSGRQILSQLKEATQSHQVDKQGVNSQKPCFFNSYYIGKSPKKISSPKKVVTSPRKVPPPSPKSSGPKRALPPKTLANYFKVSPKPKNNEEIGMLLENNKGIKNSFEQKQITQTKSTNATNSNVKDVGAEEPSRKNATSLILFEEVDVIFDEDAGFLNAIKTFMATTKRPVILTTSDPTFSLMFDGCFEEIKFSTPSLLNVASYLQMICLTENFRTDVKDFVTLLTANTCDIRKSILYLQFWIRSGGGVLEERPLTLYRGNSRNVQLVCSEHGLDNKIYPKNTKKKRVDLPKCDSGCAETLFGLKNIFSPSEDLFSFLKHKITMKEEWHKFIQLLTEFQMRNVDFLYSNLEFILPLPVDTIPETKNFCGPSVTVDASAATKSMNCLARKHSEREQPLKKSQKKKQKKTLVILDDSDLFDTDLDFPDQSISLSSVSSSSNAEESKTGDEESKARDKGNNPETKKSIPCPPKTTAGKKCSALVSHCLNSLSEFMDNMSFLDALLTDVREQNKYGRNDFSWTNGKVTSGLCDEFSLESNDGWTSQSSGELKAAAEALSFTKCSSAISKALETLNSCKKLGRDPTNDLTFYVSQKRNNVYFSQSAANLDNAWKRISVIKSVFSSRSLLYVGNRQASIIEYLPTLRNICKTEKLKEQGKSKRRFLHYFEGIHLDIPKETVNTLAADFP
DNA polymerase III PolC-type (Bacillus subtilis (strain 168)), sequence (P13267 whole entry, looked up): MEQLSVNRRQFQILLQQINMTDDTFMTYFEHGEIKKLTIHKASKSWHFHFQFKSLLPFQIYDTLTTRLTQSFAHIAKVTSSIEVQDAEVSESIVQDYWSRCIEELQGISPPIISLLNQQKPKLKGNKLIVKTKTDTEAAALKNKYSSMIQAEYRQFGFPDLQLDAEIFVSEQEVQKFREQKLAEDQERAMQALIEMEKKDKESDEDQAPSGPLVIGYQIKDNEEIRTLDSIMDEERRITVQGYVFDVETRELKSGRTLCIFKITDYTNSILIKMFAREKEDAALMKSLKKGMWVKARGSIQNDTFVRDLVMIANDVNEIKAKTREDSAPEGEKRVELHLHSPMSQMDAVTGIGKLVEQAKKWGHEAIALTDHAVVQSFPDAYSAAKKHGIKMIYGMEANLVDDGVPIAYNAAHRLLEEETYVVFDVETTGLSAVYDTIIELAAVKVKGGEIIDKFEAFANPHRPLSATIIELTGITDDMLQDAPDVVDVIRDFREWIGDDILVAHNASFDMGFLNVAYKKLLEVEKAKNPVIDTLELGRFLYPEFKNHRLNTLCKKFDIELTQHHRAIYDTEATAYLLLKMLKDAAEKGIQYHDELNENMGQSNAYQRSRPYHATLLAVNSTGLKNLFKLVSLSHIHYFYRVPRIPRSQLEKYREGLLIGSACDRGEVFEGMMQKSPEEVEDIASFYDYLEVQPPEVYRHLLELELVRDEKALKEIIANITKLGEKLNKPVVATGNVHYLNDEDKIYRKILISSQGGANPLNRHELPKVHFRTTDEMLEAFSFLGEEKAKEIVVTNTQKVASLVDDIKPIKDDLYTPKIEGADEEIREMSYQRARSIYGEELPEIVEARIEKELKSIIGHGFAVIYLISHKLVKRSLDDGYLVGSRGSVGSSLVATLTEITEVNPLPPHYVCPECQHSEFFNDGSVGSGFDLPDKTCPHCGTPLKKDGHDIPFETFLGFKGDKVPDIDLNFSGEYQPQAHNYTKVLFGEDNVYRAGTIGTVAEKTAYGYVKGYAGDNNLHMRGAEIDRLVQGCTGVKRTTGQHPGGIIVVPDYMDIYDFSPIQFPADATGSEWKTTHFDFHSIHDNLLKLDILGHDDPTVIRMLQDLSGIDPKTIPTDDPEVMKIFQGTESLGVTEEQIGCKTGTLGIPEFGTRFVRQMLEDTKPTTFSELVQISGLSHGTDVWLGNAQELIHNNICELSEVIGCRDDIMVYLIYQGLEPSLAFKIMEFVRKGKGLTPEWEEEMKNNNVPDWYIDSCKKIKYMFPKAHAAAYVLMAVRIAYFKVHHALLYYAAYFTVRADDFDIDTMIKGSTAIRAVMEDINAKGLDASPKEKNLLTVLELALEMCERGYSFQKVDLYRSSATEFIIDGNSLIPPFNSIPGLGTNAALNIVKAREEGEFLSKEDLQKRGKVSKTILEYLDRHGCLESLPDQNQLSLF

O=C1c2ccccc2C(=O)c2c(NCCc3ccc(O)cc3)ccc(NCCc3ccc(O)cc3)c21
active: [3] 4.65 µM | [4] 4.65 µM | [12] 2.12 µM | [13] 1.78 µM | [18] 14.6 µM | [22] 8.91 µM | [23] 8.91 µM
inactive: all other assays above
